Laboratory results reported in PubChem BioAssay (NCATS).
Results filed as inconclusive are left out. Calls of active or inactive are those of the source. The call rests on the fitted dose curve; in most records, active means well fitted cell-killing curve with a large enough effect; inconclusive means small, poorly fitted or top-dose-only effect, or effect the other way; inactive means flat fitted curve, though single readings scatter.

Assays:
Experiment in all cases: Primary qHTS to identify gynecologic anti-cancer compounds using libraries of approved drugs and bioactive compounds (AID 1345084); further: nearly all actives have a fitted effect of over 55% in size
CAOV3 = conditions: Gynecologic cancer cell panel viability, ATPlite luminescence, 48 h; series mostly up to 57.5 µM
Outline: (§1)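 Cells, 1,000 per well, were allowed to settle for 16 h at 37 C before compound addition. Five concentrations were tested for 48 h, and viability was read by ATPlite luminescence after 15 min at room temperature.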

CASKI = conditions: Gynecologic cancer cell panel viability, ATPlite luminescence, 48 h; series mostly up to 57.5 µM
Outline: as §1

Es-2 = conditions: Gynecologic cancer cell panel viability, ATPlite luminescence, 48 h; series mostly up to 57.5 µM
Outline: as §1

HeLa = conditions: Gynecologic cancer cell panel viability, ATPlite luminescence, 48 h; series mostly up to 57.5 µM
Outline: as §1

Hek293T = conditions: Gynecologic cancer cell panel viability, ATPlite luminescence, 48 h, control line for the selectivity index; series mostly up to 57.5 µM
Outline: as §1

JEG-3 = conditions: Gynecologic cancer cell panel viability, ATPlite luminescence, 48 h; series mostly up to 57.5 µM
Outline: as §1

OV90 = conditions: Gynecologic cancer cell panel viability, ATPlite luminescence, 48 h; series mostly up to 57.5 µM
Outline: as §1

PA-1 = conditions: Gynecologic cancer cell panel viability, ATPlite luminescence, 48 h; series mostly up to 57.5 µM
Outline: as §1

Tov-21-G = conditions: Gynecologic cancer cell panel viability, ATPlite luminescence, 48 h; series mostly up to 57.5 µM
Outline: as §1

Tov112D = conditions: Gynecologic cancer cell panel viability, ATPlite luminescence, 48 h; series mostly up to 57.5 µM
Outline: as §1

SKOV3 = conditions: Gynecologic cancer cell panel viability, ATPlite luminescence, 48 h; series mostly up to 57.5 µM
Outline: as §1
On the % scale 0 is the no-effect control and ±100 the full control effect.

COc1ccc2cc(OCC3(C(=O)O)CN(C(=O)c4ccc(F)cc4)C3)ccc2c1
inactive: Potency (CAOV3) | Potency (CASKI) | Potency (Es-2) | Potency (HeLa) | Potency (Hek293T) | Potency (JEG-3) | Potency (OV90) | Potency (PA-1) | Potency (Tov-21-G) | Potency (Tov112D)

COC(=O)[C@@]1(O)C=CC[C@@H]2[C@@]3(C)C[C@@H](c4ccoc4)OC(=O)[C@H]3CC[C@]21C
inactive: Potency (CAOV3) | Potency (CASKI) | Potency (Es-2) | Potency (HeLa) | Potency (Hek293T) | Potency (JEG-3) | Potency (OV90) | Potency (SKOV3) | Potency (Tov-21-G) | Potency (Tov112D)

O=C1N(CC2CCCCN2)CCN1c1ccccc1 (stereo not given)
inactive: Potency (CAOV3) | Potency (CASKI) | Potency (Es-2) | Potency (HeLa) | Potency (Hek293T) | Potency (JEG-3) | Potency (OV90) | Potency (PA-1) | Potency (Tov-21-G) | Potency (Tov112D)

O=C(O)C[C@H]1CCC(=O)[C@@H]1C/C=C\CCOC1OC(CO)C(O)C(O)C1O (stereo not given in full)
inactive: Potency (CAOV3) | Potency (CASKI) | Potency (Es-2) | Potency (HeLa) | Potency (Hek293T) | Potency (JEG-3) | Potency (OV90) | Potency (PA-1) | Potency (Tov-21-G) | Potency (Tov112D)

COC(=O)[C@H](OC(C)=O)[C@H]1C(C)(C)C(=O)[C@H]2CC3=C4CC(=O)O[C@@H](c5ccoc5)[C@]4(C)CCC3[C@@]1(C)C2=O (stereo not given in full)
inactive: Potency (CAOV3) | Potency (CASKI) | Potency (Es-2) | Potency (HeLa) | Potency (Hek293T) | Potency (JEG-3) | Potency (OV90) | Potency (SKOV3) | Potency (Tov-21-G) | Potency (Tov112D)

CC1CCC23COC(=O)C2=CC(O)CC3C1(C)CCC1=CC(=O)OC1O (stereo not given)
inactive: Potency (CAOV3) | Potency (CASKI) | Potency (Es-2) | Potency (HeLa) | Potency (Hek293T) | Potency (JEG-3) | Potency (OV90) | Potency (PA-1) | Potency (Tov-21-G) | Potency (Tov112D)

COc1ccc2c(c1)OC[C@]1(O)c3cc4c(cc3O[C@H]21)OCO4
inactive: Potency (CAOV3) | Potency (CASKI) | Potency (Es-2) | Potency (HeLa) | Potency (Hek293T) | Potency (JEG-3) | Potency (OV90) | Potency (SKOV3) | Potency (Tov-21-G) | Potency (Tov112D)

O=C1[C@H](O[C@@H]2O[C@H](CO)[C@@H](O)[C@H](O)[C@H]2O)Oc2ccccc2N1O
inactive: Potency (CAOV3) | Potency (CASKI) | Potency (Es-2) | Potency (HeLa) | Potency (Hek293T) | Potency (JEG-3) | Potency (OV90) | Potency (PA-1) | Potency (Tov-21-G) | Potency (Tov112D)

CNc1nc(Nc2cnn([C@H]3CCN(C4COC4)C[C@@H]3F)c2Cl)ncc1C(F)(F)F
inactive: Potency (CAOV3) | Potency (CASKI) | Potency (Es-2) | Potency (HeLa) | Potency (Hek293T) | Potency (JEG-3) | Potency (OV90) | Potency (SKOV3) | Potency (Tov-21-G) | Potency (Tov112D)

Cc1nnc(C(C)C)n1C1CC2CCC(C1)N2CC[C@H](NC(=O)C1CCC(F)(F)CC1)c1ccccc1 (stereo not given in full)
inactive: Potency (CAOV3) | Potency (CASKI) | Potency (Es-2) | Potency (HeLa) | Potency (Hek293T) | Potency (JEG-3) | Potency (OV90) | Potency (PA-1) | Potency (Tov-21-G) | Potency (Tov112D)

CC1CCC2(C(=O)OC3OC(CO)C(O)C(O)C3O)CCC3(C)C(=CCC4C5(C)CC(O)C(O)C(C)(C(=O)O)C5CCC43C)C2C1(C)O (stereo not given)
inactive: Potency (CAOV3) | Potency (CASKI) | Potency (Es-2) | Potency (HeLa) | Potency (Hek293T) | Potency (JEG-3) | Potency (OV90) | Potency (SKOV3) | Potency (Tov-21-G) | Potency (Tov112D)

COc1cc(CC(COC2OC(CO)C(O)C(O)C2O)c2cc(/C=C/CO)cc(OC)c2O)ccc1O (stereo not given)
inactive: Potency (CAOV3) | Potency (CASKI) | Potency (Es-2) | Potency (HeLa) | Potency (Hek293T) | Potency (JEG-3) | Potency (OV90) | Potency (PA-1) | Potency (Tov-21-G) | Potency (Tov112D)

CC1(C)C[C@H]2C3=CCC4[C@@]5(C)CC[C@H](O[C@H]6O[C@H](C(=O)O)[C@@H](O)[C@H](O)[C@H]6O[C@H]6O[C@H](CO)[C@@H](O)[C@H](O)[C@H]6O[C@@H]6O[C@H](CO)[C@@H](O)[C@H](O)[C@H]6O)[C@](C)(CO)C5CC[C@@]4(C)[C@]3(C)CC[C@@]2(C)[C@H](O[C@@H]2OC[C@H](O)[C@H](OC3O[C@H](CO)[C@@H](O)[C@H](O)[C@H]3O)[C@H]2O)[C@@H]1O (stereo not given in full)
inactive: activity change, negative = cytotoxicity (CAOV3) 18.6% [at 6.55 µM] | activity change, negative = cytotoxicity (CASKI) -2.3% [at 6.55 µM] | activity change, negative = cytotoxicity (Es-2) 0.0485% [at 6.55 µM] | activity change, negative = cytotoxicity (HeLa) 2.32% [at 6.55 µM] | activity change, negative = cytotoxicity (Hek293T) -1.35% [at 6.55 µM] | activity change, negative = cytotoxicity (JEG-3) 2.5% [at 6.55 µM] | activity change, negative = cytotoxicity (OV90) -1.3% [at 6.55 µM] | activity change, negative = cytotoxicity (SKOV3) -2.8% [at 6.55 µM] | activity change, negative = cytotoxicity (Tov-21-G) 3.65% [at 6.55 µM] | activity change, negative = cytotoxicity (Tov112D) -3.08% [at 6.55 µM]

CCCCN(CCCC)C(=O)CN1C[C@H](c2ccc3c(c2)OCO3)[C@@H](C(=O)O)[C@@H]1c1ccc(OC)cc1
inactive: Potency (CAOV3) | Potency (CASKI) | Potency (Es-2) | Potency (HeLa) | Potency (Hek293T) | Potency (JEG-3) | Potency (OV90) | Potency (PA-1) | Potency (Tov-21-G) | Potency (Tov112D)

COc1ccc(C(OC2OC(CO)C(O)C(O)C2O)C(C)O)cc1 (stereo not given)
inactive: Potency (CAOV3) | Potency (CASKI) | Potency (Es-2) | Potency (HeLa) | Potency (Hek293T) | Potency (JEG-3) | Potency (OV90) | Potency (PA-1) | Potency (Tov-21-G) | Potency (Tov112D)

CC1(C)CC[C@]2(C(=O)O)CC[C@]3(C)C(=CCC4[C@@]5(C)CCC(O[C@@H]6OC[C@H](O)[C@H](O)[C@H]6O[C@@H]6O[C@H](CO)[C@@H](O)[C@H](O)[C@H]6O)[C@@](C)(CO)C5CC[C@]43C)[C@@H]2C1 (stereo not given in full)
inactive: Potency (CAOV3) | Potency (CASKI) | Potency (Es-2) | Potency (HeLa) | Potency (Hek293T) | Potency (JEG-3) | Potency (OV90) | Potency (SKOV3) | Potency (Tov-21-G) | Potency (Tov112D)

CCc1c(CC(N)=O)c2cc(OCCCP(=O)(O)O)ccc2n1Cc1ccccc1
inactive: Potency (CAOV3) | Potency (CASKI) | Potency (Es-2) | Potency (HeLa) | Potency (Hek293T) | Potency (JEG-3) | Potency (OV90) | Potency (PA-1) | Potency (Tov-21-G) | Potency (Tov112D)
